Source: PubChem BioAssay (National Center for Advancing Translational Sciences (NCATS))
PLK1 PBD inh: qHTS for Inhibitors of PLK1-PDB (polo-like kinase 1 - polo-box domain): Primary Screen; Serine/threonine-protein kinase PLK1 (Homo sapiens), P53350; Plk1 PBD binding of FITC phosphopeptide, fluorescence polarization; Potency, µM, for inactives: max response, negative = inhibition, usual class: inhibitors; 360,000 compounds, 2.8% hits; also: series mostly up to about 57 µM; % is scaled to controls: 0 for no effect and ±100 for the full control effect; nearly all actives have a fitted effect of over 65% in size
VDR inh: Inhibitors of the vitamin D receptor (VDR): qHTS | Potency, µM, for the others: max response, negative = inhibition, hits mostly inhibitors | Vitamin D3 receptor (Homo sapiens), P11473 | 400,000 compounds, 0.93% hits | VDR-SRC2-3 peptide fluorescence polarization, 2 h; also: % is scaled to controls: 0 for no effect and ±100 for the full control effect
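FP read-out; VDR + SRC2-3 coactivator peptide; 23 nl compound by pintool; 2 h RT incubation; reagents held at 4 deg C, protected from light.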
GCN5L2 inh: qHTS Assay for Inhibitors of GCN5L2; Histone acetyltransferase KAT2A (Homo sapiens), Q92830; GCN5L2 HAT assay, ThioGlo1 CoA-SH fluorescence; Potency, µM (titrated, usually from 58.9 µM), for the others: top-dose activity change, negative = inhibition, actives largely listed as inhibitors; 390,000 compounds, 0.21% hits; also: % is scaled to controls: 0 for no effect and ±100 for the full control effect
Target sequence (Q92830 whole entry, looked up): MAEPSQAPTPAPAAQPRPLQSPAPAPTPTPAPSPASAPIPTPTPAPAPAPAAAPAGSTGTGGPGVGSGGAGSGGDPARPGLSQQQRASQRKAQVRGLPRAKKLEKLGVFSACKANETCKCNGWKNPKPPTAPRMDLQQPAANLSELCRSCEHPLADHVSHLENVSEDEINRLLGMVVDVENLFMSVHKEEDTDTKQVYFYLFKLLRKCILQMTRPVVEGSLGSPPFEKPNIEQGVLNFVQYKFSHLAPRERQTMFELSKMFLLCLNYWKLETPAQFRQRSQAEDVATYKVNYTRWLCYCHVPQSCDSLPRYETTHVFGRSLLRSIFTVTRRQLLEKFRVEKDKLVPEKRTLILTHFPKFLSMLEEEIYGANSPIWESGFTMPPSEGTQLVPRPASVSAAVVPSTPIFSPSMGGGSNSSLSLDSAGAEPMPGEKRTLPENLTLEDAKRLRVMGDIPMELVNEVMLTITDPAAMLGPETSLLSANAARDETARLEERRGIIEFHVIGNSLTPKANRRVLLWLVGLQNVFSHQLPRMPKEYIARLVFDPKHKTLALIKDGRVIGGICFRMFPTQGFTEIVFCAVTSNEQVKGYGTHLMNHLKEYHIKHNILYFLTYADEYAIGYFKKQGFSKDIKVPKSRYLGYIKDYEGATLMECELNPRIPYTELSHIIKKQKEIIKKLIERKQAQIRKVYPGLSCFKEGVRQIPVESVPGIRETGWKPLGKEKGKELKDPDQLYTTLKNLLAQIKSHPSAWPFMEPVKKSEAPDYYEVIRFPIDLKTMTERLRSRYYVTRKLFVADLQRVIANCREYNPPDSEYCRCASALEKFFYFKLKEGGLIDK
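GCN5L2 (20nM final) in 50mM HEPES, 0.1mM EDTA pH 7.5, 0.01% Tween-20 was preincubated 15 min at room temperature with compound, then given ThioGlo1 (50uM), H3(1-25) peptide (75uM) and acetyl-CoA (70uM); CoA-thiol fluorescence (Ex340/Em540) was read at 0 and 20 min.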
Mito fusion act: qHTS Assay for Small Molecule Inhibitors of Mitochondrial Division or Activators of Mitochondrial Fusion | 320,000 compounds, 0.23% hits | Potency, µM (highest dose often 46.1 µM), for inactives: at the top dose growth rescue (activation), actives largely listed as activators | AID 485298, 2010 | S. cerevisiae fusion-defective mutant growth rescue, CellTiterGlo 48 h; also: % of control where 0% means no effect; nearly all actives have a fitted effect of over 45% in size
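S. cerevisiae fusion-defective temperature-sensitive mutants (e.g. fzo1-1, mgm1-5) grown 48 h at 37C in YPEG (ethanol/glycerol non-fermentable) medium with 23 nl compound per well; growth rescue read as CellTiterGlo luminescence.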
PKM2 activator: qHTS Assay for Activators of Human Muscle isoform 2 Pyruvate Kinase; Pyruvate kinase PKM (Homo sapiens), P14618; 260,000 compounds, 0.34% hits; Potency, µM (doses to about 57.5 µM), for inactives: top-dose activation, actives largely listed as activators; purified PKM2, Kinase-Glo ATP luminescence, activation; response scale: 0% is enzyme alone, no compound; also: % is scaled to controls: 0 for no effect and ±100 for the full control effect; nearly all actives have a fitted effect of over 55% in size
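Kinase-Glo luminescence reports ATP generated from ADP (0.1 mM) and PEP (0.5 mM) by purified hPK-M2 after 1 h at room temperature, pH 7.2 imidazole buffer; intermediate enzyme activity allows detecting inhibitors and activators.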
GLS inhibitor: qHTS for Inhibitors of Glutaminase (GLS) | GLS enzymatic activity, qHTS titration | Potency, µM (doses to about 45.5 µM), for the others: top-dose activity change, negative = inhibition, actives largely listed as inhibitors | 410,000 compounds, 0.21% hits | AID 624170, 2012; also: % is scaled to controls: 0 for no effect and ±100 for the full control effect
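Assay buffer: 45 mM KH2PO4 pH 8.2, 0.02% Tween-20. hKGA acts on L-glutamine (1 mM solution added); product glutamate is reported by an oxidase/peroxidase Amplex Red coupling, with fluorescence taken at baseline and 30 min.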
* hit, by the source's call; ? = inconclusive; · = no result shown; [ ] = remark or other dose. Compounds with a hit are over-represented: about 3.4% of the library has one in this group of screens. Calls follow the shape of the dose curve; as a rule, active = well fitted curve in the direction sought with a large enough effect; inconclusive = small, poorly fitted or top-dose-only effect, or another doubt; inactive = no such curve, though single readings can be large; an effect the other way counts as inactive or inconclusive. Potency is read from the fitted curve at half-maximal effect.

SMILES	PLK1 PBD inh	VDR inh	GCN5L2 inh	Mito fusion act	PKM2 activator	GLS inhibitor
CN(C)S(=O)(=O)c1cccc(NC(=S)NNC(=O)c2cc3ccccc3cc2O)c1	24µM*	-3%	?	11%	·	?
C[N+]1(C)CCC(OC(=O)CC(O)(c2ccccc2)C2CCCC2)C1 (stereo not drawn)	·	·	·	·	·	-1%
O=S1(=O)CC(O)C(O)CS1 (stereo not drawn)	11µM*	·	·	·	·	4%
O=C(Nc1nc(-c2ccccc2)cs1)c1ccccc1NS(=O)(=O)c1ccc(F)cc1	27µM*	-11%	?	-20%	6%	22%
COc1cc(Cn2c3ccc(NC(=O)CCc4ccc(O)cc4)cc3c(=O)n2C)ccc1F	-4%	·	·	·	·	-6%
CN(c1nccc(=O)[nH]1)C1CCN(c2nc3ccccc3n2Cc2ccc(F)cc2)CC1	·	-4%	3%	·	·	2%
N#Cc1c(SCC(=O)Nc2cccc(C(F)(F)F)c2)sc2c(O)cc(=O)[nH]c12	13µM*	?	-19%	-4%	5%	-22%
CC(C)CC(=O)N1CCC(N2CCN(c3ccccc3)CC2)CC1	30µM*	?	3%	3%	1%	39%
COC(=O)[C@]1(CC(C)C)N[C@H](c2ccc(-c3ccc(Cl)c(Cl)c3)cc2)[C@@H]2C(=O)N(C)C(=O)[C@@H]21	2%	-8%	-14%	?	·	-10%
CC[C@]1(c2cccc(C)c2)C(=O)N(C(=O)OC)N1C(=O)OC	12µM*	?	4%	2%	-1%	22%
N#Cc1ccccc1NC(=S)NC(=O)c1cccnc1	12µM*	-12%	-7%	0%	-8%	?
Cc1nc(SCc2cc(=O)c3cccc(F)c3[nH]2)n[nH]1	·	5%	-7%	·	·	-2%
Cc1ccc(-c2nnc(N3CCN(C(=O)c4cccs4)CC3)c3ccccc23)cc1	1%	-10%	-6%	11%	1%	20µM*
Cc1ccn2cc(CCNC(=O)CC(C)(C)C)nc2c1	-2%	-17%	1%	-3%	-6%	12%
O=C(NCC(=O)N1CCN(c2ccccc2O)CC1)C1CCCCC1	-6%	20%	-9%	20%	·	5.6µM*
CN(C)C(=O)CSc1nnc(-c2cccnc2)n1-c1ccccc1	-11%	-11%	-2%	1%	1%	0%
Cc1nc2c(C(=O)NCCc3ccc(Cl)cc3)c[nH]n2c(=O)c1Cc1ccccc1F	·	-23%	?	·	·	17%
C=CCSc1nc2[nH]ncc2c(=O)[nH]1	30µM*	-15%	0%	?	-4%	0%
Cn1c(O)c(N=NC(=O)c2ccccc2O)c2ccccc21	3.4µM*	?	29%	19%	-16%	?
CCSc1ncc(/C=N/Nc2ccccc2)n1C	7.5µM*	-13%	3%	14%	9%	-28%
CCc1nnc(NCC(=O)N2CCc3ccccc32)s1	24µM*	-13%	-5%	0%	0%	13%
N#C/C(=C\c1cccs1)C(=O)c1ccccc1	6.7µM*	-14%	-7%	0%	20%	?
Cc1ccc(C(O)c2nc3ccccc3n2C(C)C)cc1 (stereo not drawn)	-14%	5%	2%	-3%	2%	0%
Cc1cccc(C)c1N(CCCc1cccnc1)C(=O)[C@@H](C)N	·	·	·	·	·	-1%
O=C(O)c1ccc(-c2ccc(-c3ccccc3)cc2)o1	·	89µM*	-21%[88.6 µM]	·	·	·
SMILES	PLK1 PBD inh	VDR inh	GCN5L2 inh	Mito fusion act	PKM2 activator	GLS inhibitor
CCOC(=O)c1c(-c2ccc(C)o2)csc1NC(=O)CSc1nnc(C)s1	-9%	-18%	-13%	7%	13µM*	3%
O=C(/C=C/C(=O)N1CCc2ccccc2C1)N1CCc2ccccc2C1	-6%	8%	-5%	17%	-1%	-3%
CNc1ccc([N+](=O)[O-])cc1-c1nc2ccccc2[nH]c1=O	0%	32%	3%	-14%	0%	14%
CC(C)CN(C(=O)COC(=O)c1ccc2c(c1)NC(=O)CS2)C1CCS(=O)(=O)C1 (stereo not drawn)	21µM*	-19%	-3%	0%	3%	-2%
CCCCn1c(SCC(=O)OCC)nc2c1c(=O)[nH]c(=O)n2C	27µM*	-3%	0%	0%	2%	-6%
CC(=O)c1ccc(S(=O)(=O)NCC(=O)N2CCN(C/C=C/c3ccccc3)CC2)cc1	27µM*	-16%	1%	2%	·	13%
CCOc1ccc2nc(NC(=O)Nc3ccccc3)sc2c1	-4%	3%	-1%	8%	3%	-3%
O=C(O)CN1C(=O)/C(=C\c2cc([N+](=O)[O-])ccc2OCc2ccccc2Cl)SC1=S	27µM*	?	?	-4%	0%	?
S=c1[nH]c2ccccc2n1CCOc1ccccc1	19µM*	?	-27%	-7%	-13%	-10%
CC(=O)Nc1ccc(-c2nnc(SCC(=O)c3ccc4c(c3)Cc3ccccc3-4)n2C)cc1	-18%	50µM*	-4%	-2%	1%	0%
O=C(NCCc1ccccc1)C1CCCN1C(=O)Nc1ccc(F)cc1 (stereo not drawn)	19µM*	-32%	6%	-2%	1%	4%
O=[N+]([O-])c1ccc(CN2CC(N3CCN(CC4CC4)CC3)CS2(=O)=O)cc1 (stereo not drawn)	1%	·	·	·	·	-2%
Cc1ccc(C(=O)Nc2c(-c3ccc(Cl)cc3)[nH][nH]c2=O)cc1	-22%	·	·	·	·	17%
CCCOc1ccc(C2CC(=O)Nc3c2c(C)nn3-c2nncc(-c3cccc(OC)c3)n2)cc1OC (stereo not drawn)	·	11%	-2%	·	·	-10%
CCc1nnc(NS(=O)(=O)c2ccc(NC(=O)c3ccccc3)cc2)s1	-10%	-5%	0%	-5%	-3%	6%
Cc1ccc(NC(=O)CSc2nccn(-c3ccc4c(c3)OCCO4)c2=O)cc1	-30%	-15%	0%	20%	·	-7%
O=C(Nc1ccc2nc(-c3ccco3)c(-c3ccco3)nc2c1)N1CCN(c2ccccn2)CC1	5.3µM*	89µM*	10µM*	24%	?	-9%
CNC(=O)c1ccc(Nc2nc(-c3ccccc3)nc3ccccc23)cc1	0%	8%	-19%	-15%	0%	33%
CC(C)c1ccc(Cn2ccc3c4c(N)nc(NC5CC5)nc4ccc32)cc1	·	0%	?	·	·	·
COc1ccc(OC)c(CNC(=O)c2cc3cc4ccc(OC)cc4nc3o2)c1	·	-7%	-4%	·	·	5%
CC1(Cc2ccc3ccccc3n2)C(=O)Nc2ccc(OC(F)(F)F)cc21 (stereo not drawn)	-5%	·	·	·	·	12%
